Data on 8 compounds can be found in PubChem BioAssay (NCI).

Among the test systems are NCI-H23 lung; NCI-H226 lung; NCI-H322M lung; HOP-62 NSCLC; NCI-H460 lung; HOP-92 NSCLC; NCI-H522 lung; A549/ATCC NSCLC; 786-0 renal; COLO 205 colon; DU-145 prostate; K-562 leukemia; MALME-3M melanoma; MDA-MB-231 breast; RXF 393 renal; SF-268 CNS; SF-295 CNS; SF-539 CNS; UACC-257 melanoma; M14 melanoma.
Common to all, as to assay: NCI-60 one-dose screen, 48 h (100 = growth as untreated, 0 = no growth, -100 = all killed)
Common to all, as to details: 10 µM unless noted

About 83,000 compounds went through this panel and 20% of them were active in at least one assay; those are over-represented in the sample as a whole.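 Cell lines were cultured in 96-well plates, exposed to a single compound concentration, and assessed for percent growth 48 hours later.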 Values without a mark were called inactive. Calls of active or inactive are those of the source. How the source made its calls: active means growth percent below 10; inactive means the rest.

For `[N-]=[N+]=NCC1OC(n2cnc3c(NC(=O)Nc4ccccc4)ncnc32)C2OC(=O)CC12` (stereo not drawn), the growth with NCI-H23 lung was 106%; with NCI-H226 lung it was 106%; in the assay on NCI-H322M lung, 99.8%; in the assay on HOP-62 NSCLC, 98.1%; in the assay with NCI-H460 lung, 112%; in the assay with HOP-92 NSCLC it was 86.9%. For the same compound, the growth with NCI-H522 lung is 107%; in the assay on A549/ATCC NSCLC, 95.2%; in the assay with 786-0 renal, 105%; in the assay with COLO 205 colon it was 105%; with DU-145 prostate, 109%; in the assay with K-562 leukemia, 92.7%. Further, the growth is 96.9% in the assay with MALME-3M melanoma; 123% in the assay with MDA-MB-231 breast; -28.7% (active) in the assay with RXF 393 renal; 103% with SF-268 CNS; 100% in the assay on SF-295 CNS; 97.8% in the assay on SF-539 CNS. Further, the growth in the assay on UACC-257 melanoma was 122%.

In the case of `Fc1cccc(CNc2c3ccccc3nc3ccccc23)c1`, the growth is 33.9% in the assay on NCI-H23 lung; 50.6% in the assay with NCI-H226 lung; 40.2% in the assay on NCI-H322M lung; 47.9% in the assay with HOP-62 NSCLC; 12.7% in the assay on NCI-H460 lung; -4.06% (active) with HOP-92 NSCLC. The growth in the assay with NCI-H522 lung was 37.8%; with A549/ATCC NSCLC it was 29.3%; with 786-0 renal it was 36.4%; in the assay with COLO 205 colon it was 17.3%; with DU-145 prostate it was 41.7%; in the assay on K-562 leukemia, 15.7%. The growth is 50.5% in the assay on MALME-3M melanoma; 30.6% in the assay on MDA-MB-231 breast; 32.8% with RXF 393 renal; 62.1% with SF-268 CNS; 25.2% in the assay with SF-295 CNS; 26.9% in the assay on SF-539 CNS. In the assay on UACC-257 melanoma, the growth was 58.1%.

Turning to `Cc1cc(Cl)nc(N2CCN(CCNc3ccnc4cc(Cl)ccc34)CC2)n1`, the growth in the assay with NCI-H23 lung was 27.2%; with NCI-H226 lung it was 59.8%; with NCI-H322M lung it was 75.2%; in the assay on HOP-62 NSCLC, 68.2%; in the assay on NCI-H460 lung, 48.3%; in the assay with HOP-92 NSCLC it was 27.9%. The growth in the assay on NCI-H522 lung is 51.8%; with A549/ATCC NSCLC, 58.2%; with 786-0 renal it was 49.1%; in the assay on COLO 205 colon it was -50.1% (active); with DU-145 prostate it was 66.6%; in the assay on K-562 leukemia, 10.5%. Moreover, the growth in the assay with MALME-3M melanoma is 41.8%; in the assay with MDA-MB-231 breast, 49.5%; in the assay with RXF 393 renal it was 61.5%; in the assay with SF-268 CNS it was 72.2%; with SF-295 CNS, 36.4%; with SF-539 CNS, 31.7%. The growth with UACC-257 melanoma was 13.5%.

With `O=C(Nc1ncc(Cc2ccccc2)s1)c1sc2ccccc2c1Cl`, the growth with NCI-H23 lung was 40.8%; in the assay with NCI-H226 lung it was 65%; in the assay with NCI-H322M lung, 43.4%; in the assay on HOP-62 NSCLC it was 25%; with NCI-H460 lung it was 8.39% (active); in the assay with HOP-92 NSCLC, 76.7%. Moreover, the growth in the assay with NCI-H522 lung was -2.01% (active); in the assay on A549/ATCC NSCLC it was 26.6%; in the assay with 786-0 renal, 43.2%; in the assay on COLO 205 colon, 16.8%; with DU-145 prostate, 17%; in the assay on K-562 leukemia it was 12.1%. Also, the growth with MALME-3M melanoma is 51%; with MDA-MB-231 breast it was 55.5%; in the assay on RXF 393 renal, -5.07% (active); in the assay with SF-268 CNS, 52.1%; in the assay with SF-295 CNS it was 17.7%; with SF-539 CNS it was -1.43% (active). Further, the growth in the assay with UACC-257 melanoma is 54.6%.

`O=C1CCCCN1c1ccc(C2=NCCCN2)cc1`: the growth in the assay on NCI-H23 lung was 99.2%; in the assay on NCI-H226 lung it was 101%; with NCI-H322M lung, 92.3%; in the assay with HOP-62 NSCLC, 101%; in the assay with NCI-H460 lung, 94.9%; with HOP-92 NSCLC, 117%. Besides, the growth was 79.1% in the assay with NCI-H522 lung; 97% with A549/ATCC NSCLC; 95% in the assay on 786-0 renal; 104% in the assay on COLO 205 colon; 103% in the assay with DU-145 prostate; 80.6% in the assay with K-562 leukemia. Also, the growth was 77.4% in the assay with MALME-3M melanoma; 88.6% in the assay with MDA-MB-231 breast; 90.4% with RXF 393 renal; 92% with SF-268 CNS; 85.1% in the assay on SF-295 CNS; 64.7% with SF-539 CNS. Moreover, in the assay with UACC-257 melanoma, the growth was 111%.

Regarding `Cc1cc(NCCCNc2ccnc3cc(Cl)ccc23)nc(Nc2ccc(C(=O)N3CCCCC3)cc2)n1`, the growth in the assay with NCI-H23 lung is 52.5%; with NCI-H226 lung, 108%; with NCI-H322M lung it was 17.8%; in the assay on HOP-62 NSCLC it was 73.8%; with NCI-H460 lung, 9.68% (active); in the assay on HOP-92 NSCLC, 83.8%. In addition, the growth in the assay on NCI-H522 lung is -11.6% (active); in the assay with A549/ATCC NSCLC, 20.5%; in the assay with 786-0 renal it was -29.5% (active); in the assay on COLO 205 colon it was -32.1% (active); in the assay on DU-145 prostate it was 36.6%; in the assay with K-562 leukemia it was 0.0536% (active). Also, the growth is -90.5% (active) in the assay on MALME-3M melanoma; -38.7% (active) in the assay on MDA-MB-231 breast; -63.9% (active) in the assay with RXF 393 renal; 10.2% with SF-268 CNS; -34% (active) in the assay on SF-295 CNS; -75.1% (active) in the assay on SF-539 CNS. Moreover, in the assay with UACC-257 melanoma, the growth was -72.9% (active).

As for `Cc1c(O)cc(-c2cnc(N/N=C/c3ccccc3)s2)c(O)c1C`, the growth in the assay with NCI-H23 lung is 97.7%; in the assay on NCI-H226 lung, 92.4%; with NCI-H322M lung it was 97.6%; with HOP-62 NSCLC it was 107%; in the assay on NCI-H460 lung, 102%; with HOP-92 NSCLC, 92.6%. Moreover, the growth was 82.3% in the assay with NCI-H522 lung; 94.1% with A549/ATCC NSCLC; 117% in the assay on 786-0 renal; 111% in the assay on COLO 205 colon; 105% in the assay on DU-145 prostate; 89.9% in the assay with K-562 leukemia. Besides, the growth with MALME-3M melanoma was 107%; with MDA-MB-231 breast it was 101%; in the assay with RXF 393 renal, 102%; in the assay on SF-268 CNS, 91.6%; with SF-295 CNS, 103%; in the assay with SF-539 CNS, 100%. Moreover, the growth with UACC-257 melanoma is 95.5%; with M14 melanoma it was 95.9%.

Consider `COc1cc2c(cc1OCCCN1CCN(C(=S)SCCC(C#N)(c3ccccc3)c3ccccc3)CC1)N=C[C@@H]1CCCN1C2=O`, for which the growth was -46.7% (active) in the assay with NCI-H23 lung; -55.8% (active) in the assay on NCI-H226 lung; -62.2% (active) with NCI-H322M lung; 1.76% (active) with HOP-62 NSCLC; -80.3% (active) with NCI-H460 lung; -71% (active) in the assay on HOP-92 NSCLC. Further, the growth is -48.3% (active) with NCI-H522 lung; -3.55% (active) in the assay with A549/ATCC NSCLC; -94.9% (active) in the assay on 786-0 renal; -69.5% (active) in the assay with COLO 205 colon; -100% (active) with DU-145 prostate; -5.69% (active) in the assay on K-562 leukemia. Moreover, the growth is -89.3% (active) with MALME-3M melanoma; -31.1% (active) with MDA-MB-231 breast; -92.9% (active) in the assay with RXF 393 renal; -72.5% (active) in the assay with SF-268 CNS; -14.2% (active) in the assay on SF-295 CNS; -94.7% (active) with SF-539 CNS. Moreover, the growth in the assay on UACC-257 melanoma is -45.5% (active).
